# Results published in publication PMC5540273 (PLoS ONE, 2017).
# How the values were obtained:
# Details in all cases: concentration: 1 μM, replicates: in singlicate; n = 1
# BLK = tested on: BLK
# BMPR1A = tested on: BMPR1A
# BMPR1B = tested on: BMPR1B
# BMPR2 = tested on: BMPR2
# BMX = tested on: BMX
# BRAF = tested on: BRAF
# BRK = tested on: T1, BRK
# T1 construct: gene PTK6
# BRSK1 = tested on: BRSK1
# BRSK2 = tested on: BRSK2
# BTK = tested on: BTK
# BUB1 = tested on: BUB1
# CAMK1B = tested on: CAMK1B
# CAMK1D = tested on: CAMK1D
# CAMK1G = tested on: CAMK1G
# CAMK1 = tested on: CAMK1
# CAMK2A = tested on: CAMK2A
# CAMK2B = tested on: CAMK2B
# CAMK2D = tested on: CAMK2D
# CAMK2G = tested on: CAMK2G
# CAMK4 = tested on: CAMK4
# 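Also: KINOMEscan kinase panel screen.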
Compound,%Inh (BLK),%Inh (BMPR1A),%Inh (BMPR1B),%Inh (BMPR2),%Inh (BMX),%Inh (BRAF),%Inh (BRK),%Inh (BRSK1),%Inh (BRSK2),%Inh (BTK),%Inh (BUB1),%Inh (CAMK1B),%Inh (CAMK1D),%Inh (CAMK1G),%Inh (CAMK1),%Inh (CAMK2A),%Inh (CAMK2B),%Inh (CAMK2D),%Inh (CAMK2G),%Inh (CAMK4)
Cc1c(Cn2c(C)nn3c(=O)cc(N4CCOC(C)C4)nc23)cccc1C(F)(F)F (stereo not shown) [GSK2344444],25%,6%,0%,0%,1%,0%,7%,0%,0%,0%,0%,10%,9%,0%,0%,0%,0%,0%,10%,0%
COc1ccc(Nc2nccc(N3CCC(NC(=O)Nc4cc(C)ccc4C)C3)n2)cc1 (stereo not shown) [GSK1379741],0%,0%,0%,0%,0%,0%,5%,0%,0%,0%,33%,13%,0%,0%,0%,0%,0%,0%,0%,0%
O=C(c1ccc(-c2cc(-c3c[nH]nc3-c3ccccn3)ccn2)cc1)N1CCOCC1 [GW812171],0%,0%,11%,16%,0%,32%,0%,0%,10%,0%,20%,0%,21%,0%,14%,0%,0%,0%,0%,0%
Cl.Nc1ncnc2occ(-c3ccc(NC(=O)Nc4cc(C(F)(F)F)ccc4F)cc3)c12 [SB-707548],44%,0%,0%,1%,82%,71%,3%,20%,0%,21%,17%,36%,23%,0%,22%,0%,0%,0%,25%,32%
CCn1cnc2c(N)ncnc21 [GW345098],12%,24%,15%,35%,41%,0%,8%,5%,0%,0%,3%,0%,10%,0%,9%,6%,8%,0%,0%,1%
Cc1ccc(C(=O)NCC(N)=O)cc1-n1c(C)cc(OCc2ccc(F)cc2F)c(Br)c1=O,14%,2%,0%,0%,24%,0%,23%,11%,39%,0%,0%,10%,36%,0%,44%,9%,1%,0%,0%,26%
Fc1ccc(-c2ncn(CCCN3CCOCC3)c2-c2cccnc2)cc1 [SB-211743],16%,0%,0%,16%,0%,2%,0%,0%,4%,0%,4%,0%,0%,0%,0%,0%,0%,0%,0%,14%
COC(=O)Nc1nc2cc(Oc3ccc(NC(=O)Nc4cc(F)ccc4F)cc3)ccc2[nH]1.Cl [GW701424],25%,0%,0%,24%,9%,53%,0%,0%,0%,6%,77%,27%,20%,7%,4%,0%,0%,20%,11%,0%
COCCNC(=O)c1ccc(-c2cc(C(=O)NC3CC3)cc(F)c2C)cc1 [GW868318],0%,19%,19%,46%,7%,10%,0%,0%,18%,0%,51%,5%,10%,0%,14%,7%,10%,8%,13%,7%
Cc1cn2c(=O)cc(N3CCOCC3)nc2n1Cc1cccc(Cl)c1Cl [GSK2334006],37%,19%,0%,0%,10%,15%,5%,14%,0%,0%,4%,40%,14%,30%,12%,0%,0%,10%,32%,0%
O=C1Cc2cc(Nc3nc(NCc4cccc(S(=O)(=O)C(F)(F)F)c4)ncc3C(F)(F)F)ccc2N1,1%,0%,18%,19%,0%,1%,0%,3%,0%,0%,34%,11%,0%,2%,0%,0%,0%,5%,8%,4%
